Test results published in PubChem BioAssay (Tox21).
Results filed as inconclusive are left out. Activity calls are given as the source filed them. Unless noted, calls come from the whole dose curve; as a rule, active = well fitted curve in the direction sought with a large enough effect in the repeat runs; inconclusive = weak or mixed curves; inactive = no such curve, though single readings can be large; an effect the other way counts as inactive or inconclusive.

How the values were obtained:
[1] = qHTS assay to identify small molecule antagonists of the glucocorticoid receptor (GR) signaling pathway - cell viability counter screen (AID 720693); note: nearly all actives have a fitted effect of over 55% in size
[2] = qHTS assay for identifying genotoxic compounds that show differential cytotoxicity against isogenic chicken DT40 cell lines with known DNA damage response pathways - wild type cell line (AID 743012); note: nearly all actives have a fitted effect of over 60% in size
How it was run: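 Using parental DT40 (300 cells/well), compounds delivered in DMSO incubate 40 h at 37 C/5% CO2. CellTiter-Glo reagent then stands 30 min at room temperature, and luminescence gives cell viability.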

[3] = qHTS assay for identifying genotoxic compounds that show differential cytotoxicity against isogenic chicken DT40 cell lines with known DNA damage response pathways - Rev3 mutant cell line (AID 743014); note: nearly all actives have a fitted effect of over 55% in size
[4] = qHTS assay for identifying genotoxic compounds that show differential cytotoxicity against isogenic chicken DT40 cell lines with known DNA damage response pathways - Rad54/Ku70 mutant cell line (AID 743015); note: nearly all actives have a fitted effect of over 60% in size
[5] = qHTS assay to identify small molecule antagonists of the androgen receptor (AR) signaling pathway - cell viability counter screen (AID 743033; note: nearly all actives have a fitted effect of over 45% in size)
[6] = qHTS assay to identify small molecule antagonists of the androgen receptor (AR) signaling pathway using the MDA cell line - cell viability counter screen (AID 743041; note: nearly all actives have a fitted effect of over 45% in size)
How it was run: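 MDA-kb2 AR-luc cells (MMTV-luciferase, AR/GR responsive) treated with compounds plus R1881 agonist for 16 h at 37C. CellTiter-Fluor added at 15.5 h; fluorescence read after 30 min in the same wells.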

[7] = qHTS assay to identify small molecule antagonists of the thyroid receptor (TR) signaling pathway - cell viability counter screen (AID 743064); note: nearly all actives have a fitted effect of over 50% in size
How it was run: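 Fluorescence from CellTiter-Fluor, added after 23.5 h exposure at 37 °C, reported viability of GH3.TRE-Luc cells co-treated with compound and 1 nM T3. Measured in the same wells as the luciferase TR readout.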

[8] = qHTS assay to identify small molecule antagonists of the thyroid receptor (TR) signaling pathway (AID 743065); note: series mostly up to about 70 µM; nearly all actives have a fitted effect of over 55% in size
How it was run: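 GH3.TRE-Luc rat pituitary cells (two TREs driving luciferase) were dosed with compound, then stimulated with 1 nM T3 (final) for 23.5 h at 37 C. ONE-Glo luminescence was the read-out, with CellTiter-Fluor fluorescence as the cytotoxicity counter-screen.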

[9] = tested on: thyroid hormone receptor (rat, GH3 cells); test: qHTS assay to identify small molecule agonists of the thyroid receptor (TR) signaling pathway (AID 743066; calls by dose curve)
[10] = target: Estrogen receptor (Homo sapiens) (UniProt P03372); test: qHTS assay to identify small molecule antagonists of the estrogen receptor alpha (ER-alpha) signaling pathway (AID 743069; active = well fitted curve in the direction sought with a large enough effect in the signal ratio in the repeat runs, not every such curve was filed as active; the % refers to the signal ratio)
How it was run: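 HEK293 ER-alpha-UAS-bla GripTite cells, held overnight in 2% charcoal-stripped FBS, 5,000 cells/well, preincubated 4 h, then compound plus 17beta-estradiol for 18 h at 37C. Beta-lactamase read by LiveBLAzer B/G FRET substrate, 2 h at room temperature.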

[11] = qHTS assay to identify small molecule antagonists of the estrogen receptor alpha (ER-alpha) signaling pathway - cell viability counter screen (AID 743074; calls by dose curve;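 note: HEK293 cells carrying ER-alpha-UAS-bla reporter stimulated with 17beta-estradiol; nearly all actives have a fitted effect of over 45% in size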)
[12] = target: Estrogen receptor (Homo sapiens) (UniProt P03372); test: qHTS assay to identify small molecule agonists of the estrogen receptor alpha (ER-alpha) signaling pathway (AID 743075; calls by dose curve)
[13] = target: Estrogen receptor (Homo sapiens) (UniProt P03372); test: qHTS assay to identify small molecule agonists of the estrogen receptor alpha (ER-alpha) signaling pathway using the BG1 cell line (AID 743079); note: nearly all actives have a fitted effect of over 20% in size
[14] = qHTS assay to identify small molecule antagonists of the estrogen receptor alpha (ER-alpha) signaling pathway using the BG1 cell line (AID 743080; calls by dose curve;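 note: BG1 cells stimulated with 17beta-estradiol alongside compound; series mostly up to about 70 µM; nearly all actives have a fitted effect of over 25% in size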)
How it was run: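 Endogenous full-length ER-alpha in BG1-Luc-4E2 cells drives a stably integrated 4×ERE luciferase gene; compounds were tested against 17beta-estradiol over 21.5 h, with luminescence and multiplexed viability fluorescence recorded.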

[15] = qHTS assay to identify small molecule antagonists of the estrogen receptor alpha (ER-alpha) signaling pathway using the BG1 cell line - cell viability counter screen (AID 743081);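 note: compound given together with 17beta-estradiol as the ER stimulus; series mostly up to about 70 µM; nearly all actives have a fitted effect of over 45% in size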
[16] = target: Aromatase (Homo sapiens) (UniProt P11511); test: qHTS assay to identify aromatase inhibitors (AID 743083); note: series mostly up to about 70 µM; nearly all actives have a fitted effect of over 55% in size
[17] = qHTS assay to identify aromatase inhibitors - cell viability counter screen (AID 743084)

Measured: Potency

Aromatase (Homo sapiens), sequence (P11511 whole entry, looked up): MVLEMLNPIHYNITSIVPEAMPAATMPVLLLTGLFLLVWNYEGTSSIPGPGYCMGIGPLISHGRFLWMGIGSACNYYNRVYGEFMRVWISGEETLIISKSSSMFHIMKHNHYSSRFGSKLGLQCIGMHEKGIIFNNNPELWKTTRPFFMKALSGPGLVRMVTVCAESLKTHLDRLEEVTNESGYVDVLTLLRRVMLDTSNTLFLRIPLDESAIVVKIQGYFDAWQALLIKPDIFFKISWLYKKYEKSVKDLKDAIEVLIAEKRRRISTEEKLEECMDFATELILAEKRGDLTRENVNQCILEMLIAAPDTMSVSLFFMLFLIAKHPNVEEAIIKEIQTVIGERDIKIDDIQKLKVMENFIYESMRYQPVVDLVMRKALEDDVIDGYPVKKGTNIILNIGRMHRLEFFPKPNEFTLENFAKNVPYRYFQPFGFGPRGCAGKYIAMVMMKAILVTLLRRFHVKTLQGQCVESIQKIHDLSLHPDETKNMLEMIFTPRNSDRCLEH
Estrogen receptor (Homo sapiens), sequence (P03372 whole entry, looked up): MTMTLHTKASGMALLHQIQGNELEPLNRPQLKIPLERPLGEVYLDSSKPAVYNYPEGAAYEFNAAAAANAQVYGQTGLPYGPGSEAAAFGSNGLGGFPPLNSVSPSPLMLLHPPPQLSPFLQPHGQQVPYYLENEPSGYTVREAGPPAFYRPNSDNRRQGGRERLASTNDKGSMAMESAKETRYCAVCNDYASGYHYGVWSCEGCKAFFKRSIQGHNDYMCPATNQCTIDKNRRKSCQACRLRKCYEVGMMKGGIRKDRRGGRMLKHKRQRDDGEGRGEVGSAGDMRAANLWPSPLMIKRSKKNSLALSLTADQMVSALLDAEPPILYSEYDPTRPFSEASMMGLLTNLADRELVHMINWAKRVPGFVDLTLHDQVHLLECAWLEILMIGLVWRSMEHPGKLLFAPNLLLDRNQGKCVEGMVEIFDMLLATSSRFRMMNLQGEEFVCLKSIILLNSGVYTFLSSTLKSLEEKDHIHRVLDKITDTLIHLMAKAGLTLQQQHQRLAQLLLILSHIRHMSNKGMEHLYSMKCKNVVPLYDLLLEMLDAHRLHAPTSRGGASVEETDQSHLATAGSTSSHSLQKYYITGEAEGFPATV

C[C@H]1[C@@H](c2ccccc2)NC(=O)N1C
inactive: all assays above

C[Si]1(C)O[Si](C)(C)O[Si](C)(C)O[Si](C)(C)O[Si](C)(C)O1
not listed: [10]
inactive: all other assays above

CCCCCCCCCCCCCCC(=O)NC(CO)CCCCCCCCCCCCCC (centres undefined)
not listed: [10]
inactive: all other assays above

CC(C)Nc1ccccc1
inactive: all assays above

CCC[C@@H]1C[C@@H](C(=O)N[C@@H]([C@H]2O[C@H](SC)[C@H](O)[C@@H](O)[C@H]2O)[C@@H](C)O)N(C)C1
inactive: all assays above

[O]=[Mo](=[O])=[O]
inactive: all assays above

Nc1nnnn1-c1ccccc1
inactive: all assays above

CCOC(=O)CC1(C)OCC(C)O1 (centres undefined)
inactive: all assays above
